Screening data (PubChem)
Most compounds without a hit are left out; they make up all but 6.9% or so of the library.
MCF10A rerep: inducers of DNA re-replication in MCF 10A breast cells | MCF 10A DNA re-replication, Hoechst nuclear intensity, 48 h | Potency, µM (top dose mostly 46.1 µM), actives largely listed as activators | 2.9% of 350,000 active; also: nearly all actives have a fitted effect of over 50% in size
KB-V1 MDR tox: kills drug-selected multidrug resistant KB-V1 cells; KB-V1 MDR cells viability, CellTiter-Glo, 72 h; Potency, µM (doses to about 46.1 µM), hits mostly cytotoxic; 3.4% of 400,000 active; AID 1347076; also: nearly all actives have a fitted effect of over 60% in size
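In this primary screen, KB-V1 cells overexpressing P-gp are incubated with library compounds (lowest to highest concentration) for 72 h at 37 degrees C before a luminescent ATP viability read.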
S-ASM inh: blocks human secretory acid sphingomyelinase. P17405. placental ASM, HMU-PC fluorogenic substrate, 60 min. Potency, µM (highest dose often 57.5 µM), usual class: inhibitors. 0.006% of 340,000 active. AID 504937
Target sequence (P17405 47-631 limits assumed): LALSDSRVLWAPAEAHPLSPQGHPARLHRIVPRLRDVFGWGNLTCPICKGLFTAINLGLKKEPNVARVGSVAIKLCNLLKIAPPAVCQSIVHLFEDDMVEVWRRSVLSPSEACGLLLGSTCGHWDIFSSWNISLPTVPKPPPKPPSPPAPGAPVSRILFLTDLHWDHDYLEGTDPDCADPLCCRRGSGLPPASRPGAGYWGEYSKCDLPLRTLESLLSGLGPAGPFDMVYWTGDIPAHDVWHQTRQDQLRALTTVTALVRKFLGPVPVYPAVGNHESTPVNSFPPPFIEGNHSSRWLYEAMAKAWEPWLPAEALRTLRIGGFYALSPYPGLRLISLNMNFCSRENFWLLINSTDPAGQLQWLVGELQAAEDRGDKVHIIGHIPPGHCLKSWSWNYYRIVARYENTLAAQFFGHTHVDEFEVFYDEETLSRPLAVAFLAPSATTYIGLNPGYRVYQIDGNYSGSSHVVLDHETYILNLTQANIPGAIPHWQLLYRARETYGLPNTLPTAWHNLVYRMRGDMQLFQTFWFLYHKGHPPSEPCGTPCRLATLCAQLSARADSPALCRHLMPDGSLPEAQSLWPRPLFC
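Steps: dispense placental human ASM, pin compound, wait 10 min at room temperature, add HMU-PC0 substrate at 9 uM final, incubate 60 min at 37 °C, add stop solution raising pH to 10, read fluorescence.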
SW480 rereplic: inducers of DNA re-replication in SW480 colon cancer cells; SW480 DNA re-replication, Hoechst DNA content imaging, 48 h; Potency, µM (doses to about 46.1 µM), hits mostly activators; 1.8% of 340,000 active; also: nearly all actives have a fitted effect of over 55% in size
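Cells (250 per well) received 23 nL compound or DMSO by pin tool and were kept 48 hr at 37 C, 5% CO2. Nuclei were then stained with Hoechst for 40 min and scanned for DNA content.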
Giardia kill: kills Giardia lamblia; Giardia lamblia trophozoite viability; activity change, % at 7.66 µM, hits read low; 0.15% of 340,000 active; in the data active = activity change below about -80%; inconclusive = between about -30% and that limit;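 also: parasites exposed to compound for two days anaerobically before the ATP read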
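Trophozoite viability was measured as ATP-dependent luminescence, read 15-30 min after reagent addition. Before that, parasites at 100 cells/well were exposed to compounds for 48 h, anaerobically, at 37 deg C.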
KB-3-1 cytotox: kills parental KB-3-1 adenocarcinoma cells | KB-3-1 viability, CellTiter-Glo ATP luminescence, 72 h | Potency, µM (titrated, usually from 46.1 µM), most hits filed as cytotoxic | 1.4% of 400,000 active | AID 1347075; also: nearly all actives have a fitted effect of over 60% in size
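Luminescent ATP read-out (CellTiter-Glo) measures survival of drug-naive KB-3-1 cells after 72 h compound exposure at 37 °C. Titration series was screened from lowest to highest concentration, with DMSO vehicle plates as background controls.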
Numbers stand for hits; . = inactive; ? = inconclusive; / = not tested or not shown; [ ] = dose if it differs, or a comment. Unless noted, calls follow the shape of the dose curve; as a rule, active = well fitted curve in the direction sought with a large enough effect; inconclusive = small, poorly fitted or top-dose-only effect, or another doubt; inactive = no such curve, though single readings can be large; an effect the other way counts as inactive or inconclusive.

SMILES	MCF10A rerep	KB-V1 MDR tox	S-ASM inh	SW480 rereplic	Giardia kill	KB-3-1 cytotox
CC(NC(=O)CN(C)Cc1nc2ccccc2c(=O)[nH]1)c1ccccc1 (centres undefined)	.	.	.	.	.	.
O=C(N/N=C/c1cc(Br)cc(Br)c1O)c1cccc(N2CCCC2=O)c1	?	.	.	8.2µM	.	?
Cc1ccc(S(=O)(=O)N(CC(=O)Nc2ccccc2C(=O)O)c2ccc(Cl)cc2)cc1	.	.	.	?	.	.
CCn1c(/C=C/c2cccc([N+](=O)[O-])c2)nc2ccccc2c1=O	.	21µM	.	.	.	?
CN(C)S(=O)(=O)c1cccc(NC(=O)CCSc2ccc(Cl)cc2)c1	.	12µM	.	.	.	?
CCOC(=O)C(Cc1ccc(NC(C)=O)cc1)N1C(=O)c2ccccc2C1=O (centres undefined)	.	.	.	.	.	.
Cc1ccnc2ncccc12	/	.	/	/	/	.
Cc1cc(C)c(O)c(CN(C)Cc2cc(Cl)cc(Cl)c2O)c1	1.6µM	?	.	?	.	?
CCn1ccc(C(=O)NC2=NCCS2)n1	.	.	.	23µM	.	.
COc1cc(NC(=O)C2=C(C)Nc3nnnn3C2c2ccc(SC)cc2)c(OC)cc1Cl (centres undefined)	/	?	/	/	/	.
Oc1c(CN2CCN(c3ccccc3)CC2)cc(Br)c2cccnc12	.	.	.	18µM	.	?
COc1cc(/C=C/C(=O)c2ccc(C)cc2)ccc1OCC#N	?	15µM	.	16µM	.	?
CCc1nc(N2CCCCC2)c2oc3ccccc3c2n1	.	?	.	?	.	.
Brc1cccc(OCCN2CCc3ccccc3C2)c1	.	.	.	.	.	.
O=C(CNC1CCCCC1)Nc1cccc(C(F)(F)F)c1	.	.	.	.	.	.
Cc1cc(NC(=O)Cc2ccccc2)c2ccccc2n1	?	.	.	.	.	.
CC(=O)C1=C(C)NC(SCC(N)=O)=C(C#N)C1c1cccnc1 (centres undefined)	20.6µM	.	.	.	.	.
COc1ccc(/C=C/C(=O)NC(=S)NNC(=O)c2cccs2)cc1	10µM	?	.	23µM	.	?
CC1(CN2CCC(n3c(=O)[nH]c4ccccc43)CC2)OCc2ccccc2-n2cccc21 (centres undefined)	?	/	/	.	/	/
COc1cc(C(=O)c2cc3c(cc2C)OCO3)cc(OC)c1OC	/	0.41µM	/	/	/	0.16µM
Cc1cc(C(=O)N/N=C/c2ccc(Cl)c([N+](=O)[O-])c2)c(C)n1-c1ccc(F)cc1	11.6µM	?	.	.	.	5.8µM
O=C(NCCc1ccccc1)C1CCN(c2nc3ccccc3o2)CC1	.	.	.	.	.	.
Cc1ccc(N2CCN(c3nc4c(S(=O)(=O)c5ccc(C)c(C)c5)nnn4c4ccccc34)CC2)c(C)c1	/	.	/	/	/	.
CSc1nc(N)nc(SCC(=O)c2ccc(C)cc2)c1C#N	5.8µM	.	.	?	.	.
Cc1ccc(-c2nc3cccc(C)n3c2Nc2ccc(F)cc2)o1	/	/	/	/	.	/
SMILES	MCF10A rerep	KB-V1 MDR tox	S-ASM inh	SW480 rereplic	Giardia kill	KB-3-1 cytotox
Cc1ccccc1NC(=O)Cc1nc(COC(=O)c2ccc(NC(N)=O)cc2)cs1	.	.	.	.	.	.
CN(c1ccc(C(=O)N/N=C/c2cccc([N+](=O)[O-])c2)cc1)S(=O)(=O)c1ccccc1	?	.	.	?	.	.
CCOc1ccccc1C1CC(=O)NC(C)=C1C(=O)OCc1ccc(C)cc1 (centres undefined)	/	.	/	/	/	.
Cc1ccc(-c2nnc(-c3cc(C)on3)o2)cc1	.	.	.	.	?	.
CCc1nc(N2CCN(Cc3ccc4c(c3)OCO4)CC2)c2oc3ccccc3c2n1	9.2µM	10µM	.	?	.	20µM
CCc1nc(N2CCCC(C)C2)c2oc3ccccc3c2n1 (centres undefined)	?	5.2µM	.	.	.	?
CCOC(=O)C1CCN(C(=O)c2ccc3c(c2)OCCO3)CC1	.	.	.	.	.	.
CCOC(=O)C1C(=O)NC(c2ccccc2)=NC1c1ccc(F)cc1 (centres undefined)	.	.	.	.	.	.
c1coc(-c2ccnc(-c3ccncc3)n2)c1	.	.	.	.	.	.
Fc1ccc(Oc2nc(-c3ccccc3)nnc2C(F)(F)F)cc1	?	.	.	.	.	.
CC(C)Oc1ccc(C(CC(=O)NCc2ccco2)c2ccccc2)cc1 (centres undefined)	.	21µM	.	.	.	.
Cc1ccc(-c2nc3cc(N)ccc3o2)cc1	?	.	.	.	?	.
CCN=C1S/C(=C\c2ccc(-c3cccc(C(=O)O)c3)o2)C(=O)N1CC	?	.	.	5.8µM	.	.
Cc1nc2ccc(S(=O)(=O)CCC(=O)Nc3ccc(C(C)C)cc3)cc2s1	/	.	/	/	/	.
CCn1c(=O)cc(OCC(=O)NCc2ccccc2Cl)c2ccccc21	/	.	/	/	/	.
CCCCCN(C(=O)CCC(=O)OCc1ccc(C(C)C)cc1)c1c(N)n(CCCC)c(=O)[nH]c1=O	23µM	.	.	.	.	.
COc1ccc2c(c1)OC[C@H]1[C@H]2N2C(=O)c3cc(OC)c(OC)cc3NC(=O)[C@@]2(C)[C@H]1c1ccccc1	18.4µM	?	.	20.6µM	.	.
COc1ccc(-c2csc(-c3ccc(O)cc3)n2)cc1	15µM	2.6µM	.	7.3µM	.	4.1µM
CC(C)Cn1c(-c2cccc(Br)c2)nc2ccccc21	/	.	/	/	/	.
COc1ccc2cc(-c3csc(-c4cccnc4)n3)ccc2c1	15µM	.	.	.	.	.
CCC(Cc1ccccc1)NC(=O)c1ccc2nc(N3CCC(C)CC3)sc2c1 (centres undefined)	/	.	/	/	/	.
C=CCNc1nc(N)c(C(=C(C#N)C#N)c2ccc(Br)cc2)s1	?	18µM	.	21µM	.	?
Cc1cc(C)cc(NC(=O)CN(c2cc(C(F)(F)F)ccc2Cl)S(=O)(=O)c2ccccc2)c1	/	.	/	/	/	.
Cc1ccc(C(=O)Nc2nnc(S(=O)(=O)N3c4ccccc4CC3C)s2)cc1 (centres undefined)	/	.	/	/	/	.
Cc1cc(N(CCO)Cc2ccccc2)n2nc(-c3ccc(C(C)(C)C)cc3)nc2n1	/	.	/	/	/	.
Cc1ccc(-c2cnc(N3CCC(C(N)=O)CC3)s2)cc1	/	.	/	/	/	.
O=C(c1ccc(Br)c([N+](=O)[O-])c1)N1CCN(Cc2ccccc2)CC1	.	.	.	.	.	.
